# Source: PubChem BioAssay (NCI)
# About 83,000 compounds went through this panel and 20% of them were active in at least one assay; those are over-represented in the sample as a whole.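 Plates (96-well) were seeded with cells, treated with compound at one concentration, and incubated for 48 hours before percent growth was determined.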 Values without a mark were called inactive. Calls of active or inactive are those of the source. The calls were made as follows: active = growth percent below 10; inactive = the rest.
# What was measured:
# Test in all cases: NCI-60 one-dose screen, 48 h (100 = growth as untreated, 0 = no growth, -100 = all killed)
# Conditions in all cases: 10 µM unless noted
# SK-MEL-2 melanoma = tested on: SK-MEL-2 melanoma
# EKVX NSCLC = tested on: EKVX NSCLC
# SN12C renal = tested on: SN12C renal
# UO-31 renal = tested on: UO-31 renal
# TK-10 renal = tested on: TK-10 renal
# ACHN renal = tested on: ACHN renal
# CAKI-1 renal = tested on: CAKI-1 renal
# A498 renal = tested on: A498 renal
# CCRF-CEM leukemia = tested on: CCRF-CEM leukemia
# SR leukemia = tested on: SR leukemia
# RPMI-8226 leukemia = tested on: RPMI-8226 leukemia
# OVCAR-8 ovarian = tested on: OVCAR-8 ovarian
# OVCAR-5 ovarian = tested on: OVCAR-5 ovarian
# OVCAR-4 ovarian = tested on: OVCAR-4 ovarian
# SK-OV-3 ovarian = tested on: SK-OV-3 ovarian
# IGROV1 ovarian = tested on: IGROV1 ovarian
# OVCAR-3 ovarian = tested on: OVCAR-3 ovarian
# HS 578T breast = tested on: HS 578T breast
# NCI/ADR-RES ovarian = tested on: NCI/ADR-RES ovarian
# MOLT-4 leukemia = tested on: MOLT-4 leukemia
SMILES,growth (SK-MEL-2 melanoma),growth (EKVX NSCLC),growth (SN12C renal),growth (UO-31 renal),growth (TK-10 renal),growth (ACHN renal),growth (CAKI-1 renal),growth (A498 renal),growth (CCRF-CEM leukemia),growth (SR leukemia),growth (RPMI-8226 leukemia),growth (OVCAR-8 ovarian),growth (OVCAR-5 ovarian),growth (OVCAR-4 ovarian),growth (SK-OV-3 ovarian),growth (IGROV1 ovarian),growth (OVCAR-3 ovarian),growth (HS 578T breast),growth (NCI/ADR-RES ovarian),growth (MOLT-4 leukemia)
COc1ccc2c(c1)oc1c(C)c3c(c(C)c12)C(=O)N(CCN1CCOCC1)C3=O,124%,110%,93.2%,85.1%,115%,104%,88.1%,109%,77.4%,85.8%,92.2%,92%,92.6%,103%,114%,91.4%,106%,102%,104%,–
Cc1ccc(C(=O)/C(=C/c2ccc([N+](=O)[O-])cc2)SCc2ccc(Cl)cc2)cc1,91.5%,89%,70.3%,48.2%,90.8%,91.1%,74.8%,81%,8.74% (active),11.4%,-32.7% (active),–,85.1%,58.8%,101%,74.7%,47.6%,88.2%,72%,19.8%
CCc1ccc(-c2cn3ccnc3c(-c3ccc4ncn(Cc5ccccc5)c4c3)n2)cc1,85.2%,60.3%,77.5%,42.2%,84.5%,55.3%,52.1%,105%,50.3%,50.1%,44.6%,69.2%,85.1%,–,99.4%,75%,68.8%,78.2%,58.8%,45.8%
Brc1ccc2[nH]cc(-c3cncn3CCc3ccccc3)c2c1,55.8%,36.6%,59.1%,52.7%,-60.4% (active),65.7%,35.4%,29.3%,57.9%,40.7%,29.7%,66.9%,71%,25.9%,64.9%,76.9%,36.7%,12.8%,–,–
COc1cc(/C=C/C(=O)c2nc3cc(F)ccc3nc2C)cc(OC)c1OC,64.6%,201%,66.1%,61.1%,103%,87.3%,106%,98%,-4.9% (active),–,-4.08% (active),36%,89.7%,77.8%,113%,–,55.3%,61.4%,41.3%,-18.6% (active)
COc1cc2c(c(OC)c1OC)-c1ccc(NNC(=S)N(Cc3cccc(C[N+](Cc4cccc(CNC56CC7CC(CC(C7)C5)C6)c4)(Cc4cccc(CNC56CC7CC(CC(C7)C5)C6)c4)Cc4cccc(CN(C(=S)NNc5ccc6c(cc5=O)[C@@H](NC(C)=O)CCc5cc(OC)c(OC)c(OC)c5-6)C56CC7CC(CC(C7)C5)C6)c4)c3)C34CC5CC(CC(C5)C3)C4)c(=O)cc1[C@@H](NC(C)=O)CC2 (stereo partly drawn),-20.3% (active),44.7%,12.2%,39.7%,48.7%,44.4%,29%,-5.83% (active),-6.54% (active),-49.9% (active),-46.6% (active),16.1%,37%,29.3%,37%,10.6%,20.7%,7.62% (active),76.3%,–
Cc1ccc(-n2nc3c(c(C#N)c2=O)CC(c2ccccc2[N+](=O)[O-])C([N+](=O)[O-])=C3O)cc1 (stereo not drawn),98.8%,77.1%,91.8%,61.8%,115%,86.4%,77.4%,95.9%,88.2%,–,–,90.2%,99.8%,75.2%,–,86.2%,87.5%,77.7%,99.8%,87.6%
CSc1nc2sc3cccc(Cl)c3n2c(=N)c1C#N,105%,90.1%,101%,68.5%,123%,95%,86.8%,56.2%,86%,–,90.7%,99.3%,119%,–,–,93.4%,–,98.2%,103%,90%
CCOC(=O)c1cc(C(=O)c2cc(OC)cc(OC)c2)n2ccc3ccccc3c12,102%,94.8%,81.2%,95.3%,99.8%,84.2%,84.5%,89.3%,102%,116%,–,89.9%,98%,88.8%,98.2%,102%,112%,82.5%,92.8%,104%
C[C@H](c1nc2ccc(N)cc2[nH]1)[C@H]1CC[C@H]2[C@@H]3CCC4=CC(=O)CC[C@]4(C)[C@H]3CC[C@]12C,106%,85.6%,88.3%,65.4%,109%,96.9%,91.3%,70.3%,63.7%,44.4%,64.5%,91.4%,102%,88.1%,91.2%,85.1%,91.5%,87.3%,89%,–
CC(C)N1C(=O)/C(=C2\SC(=S)N(C(C)C)C2=O)SC1=S,96.8%,82.9%,93.1%,78.6%,88.2%,100%,93.7%,84.2%,87.8%,109%,92.9%,96.5%,88%,–,113%,94.4%,98.4%,91.4%,95.7%,101%
C=C(C)[C@@H]1CC[C@]2(C(=O)N[C@H](CO)Cc3ccccc3)CC[C@]3(C)[C@H](CC[C@@H]4[C@@]5(C)CCCNC(C)(C)[C@@H]5CC[C@]43C)[C@@H]12,-92.5% (active),-84.1% (active),-83.3% (active),-92.6% (active),-94.7% (active),-95.9% (active),-93.5% (active),-97.9% (active),-46.7% (active),-56.8% (active),-49.3% (active),-76.3% (active),-93.5% (active),-80.9% (active),-96.2% (active),-78.8% (active),-95.9% (active),-60.5% (active),-67.6% (active),–
Oc1cccc(CCc2ccc(Oc3cc(CCc4cccc(O)c4)cc(O)c3O)cc2)c1,84.1%,85.1%,67.9%,36.4%,111%,77.1%,52.7%,95.2%,24.1%,35.9%,–,75.3%,107%,–,94.8%,41.7%,63.8%,84.4%,82.1%,18%
CCOC(=O)c1cc(C(=O)c2ccc(OC)c(OC)c2)n2ccc(/C=C/c3cc[n+](CC(=O)c4ccc(OC)c(OC)c4)cc3)cc12,112%,99.6%,86.8%,82.7%,113%,96.3%,96.2%,95.6%,85.7%,92.2%,81.4%,95.5%,99.9%,–,102%,88.6%,102%,102%,98.6%,93.7%
C=CCn1c(-c2ccc(-c3nc4ccc(C)cc4[nH]3)cc2)n[nH]c1=S,112%,94.5%,96.4%,89.7%,133%,99.6%,93.6%,94.5%,87.3%,–,–,94.4%,101%,90.4%,–,97.9%,112%,102%,108%,96.9%
Cc1cc2c(c(C)c1Cl)C(=O)/C(=C/c1ccc(O)c(O)c1)O2,104%,98.7%,92.1%,72.2%,119%,92.7%,90.6%,106%,101%,–,–,99.8%,117%,96.3%,–,96.9%,109%,94%,104%,108%
O=C1Nc2cc(Cl)ccc2/C1=C\c1c(-c2ccc(F)cc2)nc2ccccn12,23.7%,34.5%,19.1%,28.7%,72.7%,41%,21.5%,-17% (active),7.67% (active),–,45.8%,34.5%,43.2%,-2.19% (active),-26.3% (active),14%,-58.3% (active),-4.87% (active),-27.6% (active),-4.44% (active)
O=C(/C(=C/c1ccc([N+](=O)[O-])cc1)SCc1ccc(F)cc1)c1ccc(F)cc1,90.4%,101%,82.4%,54.3%,79.4%,91.1%,75.2%,79.4%,7.75% (active),6.69% (active),-28.7% (active),93.1%,97.9%,73.2%,103%,78%,82.9%,89.2%,77.1%,–
CC(C)(C)[Si](C)(C)OC1[C@@H](O[Si](C)(C)C(C)(C)C)[C@@H](CNC(=O)NC(=O)CCl)O[C@H]1n1cnc2c(NC(=O)Nc3ccccc3)ncnc21 (stereo partly drawn),42.7%,-40.4% (active),-50.3% (active),-75% (active),105%,-68.6% (active),37.9%,43.5%,-37.9% (active),–,16.7%,1.14% (active),5.37% (active),-42.3% (active),-92.9% (active),-50.4% (active),-82.1% (active),-4.28% (active),20.3%,-43.8% (active)
N#Cc1c(-c2cccc([N+](=O)[O-])c2)nc(SCC(=O)c2ccc(Cl)cc2)[nH]c1=O,110%,99.8%,96.9%,80.6%,102%,103%,88.8%,92.3%,2.87% (active),–,102%,99.3%,102%,102%,95.4%,104%,103%,97.6%,97.2%,–
O=C1/C=C/[C@@H](O)[C@@H]2C[C@@H](O)C[C@H]2/C=C/CCC[C@H](CCc2ccc3ncccc3c2)O1,-18.3% (active),3.05% (active),6.22% (active),-0.158% (active),-23.9% (active),5.12% (active),-10.2% (active),-36.4% (active),7.39% (active),–,17.7%,18%,27.5%,14.3%,17.5%,-4.38% (active),-17.5% (active),41%,2.87% (active),–
Cc1nn(-c2ccccc2)c(Cl)c1/C=N\N=c1/sc2ccccc2n1C,114%,110%,86.8%,93%,99.1%,107%,101%,83.1%,92.7%,–,78.6%,98.2%,92.6%,117%,94.7%,96.2%,111%,104%,104%,–
Cc1ccc(-c2nc3ccccn3c2/C=C2/C(=O)Nc3cc(Cl)ccc32)cc1,87.7%,91.9%,77.5%,62.5%,120%,92.3%,62.6%,98.2%,56.2%,–,93.6%,91.7%,101%,74.7%,94.4%,81.3%,93.7%,101%,27%,–
CN1CCN(CCNc2nccc(-c3c(-c4cccc(O)c4)nc4sccn34)n2)S1(=O)=O,-24.9% (active),99.1%,70.3%,56.2%,94.1%,37.4%,61.8%,119%,76.7%,–,48.7%,73.3%,68.6%,77.5%,47.1%,–,–,76.7%,101%,–
COc1ccc(-c2cnc3c(-c4cccc5cnccc45)cnn3c2)cc1,75.5%,96.1%,58.8%,52.1%,65.8%,-1.14% (active),61.4%,44.6%,59.2%,–,40.8%,41.8%,96.1%,36.4%,68.6%,83.5%,73.4%,74%,56.3%,–
Cc1ncc(C(=O)Nc2ccc(CN3CCN(C)CC3)c(C(F)(F)F)c2)cc1C#Cc1cnc(N)cc1C#N,-63.8% (active),57.5%,-5.62% (active),-96.8% (active),-54.7% (active),-100% (active),-88.2% (active),-35.5% (active),13.6%,–,-7.94% (active),-66.4% (active),-94.1% (active),30.2%,20.6%,5.92% (active),39.5%,-18.2% (active),-46.8% (active),–
